Reference: PubChem BioAssay
Several values for one entry are separate records, joined by “and”; a condition that tells them apart may be missing. Equal values may be shown once. Activity calls are given as the source filed them.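 The calls were made as follows, unless noted: active = normalized viability below 100% at a tested concentration; inactive = the rest.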

Tests used:
[1] = system: F380Y; experiment: BK channel mutant inhibitors and activators – cell-based, U2OS BacMam, thallium flux, beta subunits, selectivity assay, profiling panel (AID 1259406;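 active = thallium flux through the channel raised or lowered by more than 3 SD from vehicle-only wells, actives on both sides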;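 also: initial slope of Thallos dye fluorescence rise after thallium is added; log ratio against the mean of 0.3% DMSO vehicle wells on the same plate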); conditions: U2OS BacMam BK variants, at 30 µM
[2] = system: F380Y/beta1; experiment: as above; conditions: U2OS BacMam BK variants, at 30 µM
[3] = system: F380Y/beta2Delta; experiment: as above; conditions: U2OS BacMam BK variants, at 30 µM
[4] = system: F380Y/beta4; experiment: as above; conditions: U2OS BacMam BK variants, at 30 µM
[5] = target: Calcium-activated potassium channel subunit alpha-1 (Homo sapiens) + Leucine-rich repeat-containing protein 26 (Homo sapiens) (UniProt Q12791+Q2I0M4); experiment: as above; conditions: U2OS BacMam BK variants, F380Y/Slo1WT/gamma1, at 30 µM
[6] = system: R275C; experiment: as above; conditions: U2OS BacMam BK variants, at 30 µM
[7] = system: R275C/beta1; experiment: as above; conditions: U2OS BacMam BK variants, at 30 µM
[8] = system: R275C/beta2Delta; experiment: as above; conditions: U2OS BacMam BK variants, at 30 µM
[9] = system: R275C/beta4; experiment: as above; conditions: U2OS BacMam BK variants, at 30 µM
[10] = system: R275C/Slo1WT/beta2; experiment: as above; conditions: U2OS BacMam BK variants, at 30 µM
[11] = drug combination growth inhibition, ovarian cancer – cell-based, oncology-focused library, rucaparib conditional, profiling panel (AID 1508598); conditions: patient-derived ovarian cancer cells, CellTiter-Glo viability, 144 h, stronger effect = lower value
[12] = growth inhibition, single agent or in combination, cell-based, chromothripsis tumors, cisplatin or BGB combos (AID 1671449; in the data active = inhibition above about 80%;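 also: cells exposed for 96 hours; 0% = vehicle DMSO and 100% = killing by high DMSO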); conditions: LFS_MB_P medulloblastoma cells
[13] = growth inhibition, single agent and combos, cell-based, chromothripsis tumors, cisplatin or BGB combos (AID 1671450; in the data active = inhibition above about 80%;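 also: cells exposed to compound for four days; 0% = vehicle DMSO and 100% = cell killing by high DMSO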); conditions: HDN33 neuroblastoma cells, stronger effect = higher value
[14] = growth inhibition, single agents and combos, ICB984, cell-based, cisplatin or BGB combos, synergistic combos for chromothripsis tumors (AID 1671451; call rule not given here;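 also: cells exposed for 96 hours before readout; 0% = vehicle DMSO and 100% = killing by high DMSO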); conditions: ICB984 medulloblastoma cells, drug combinations, stronger effect = higher value
[15] = growth inhibition, single agents and combos, HTB85, cell-based, BGB or cisplatin IC20 combos, synergistic combos for chromothripsis tumors (AID 1671453; in the data active = inhibition above about 80%;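 also: cells exposed for 96 hours before readout; 0% = vehicle DMSO and 100% = high DMSO killing control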); conditions: HTB85 osteosarcoma cells, drug combinations, stronger effect = higher value
[16] = at 0.000305 µM, OCI-C5x cells, with rucaparib 10 µM, 100% = cells with rucaparib alone
[17] = at 0.000305 µM, OCI-C5x cells, without rucaparib
[18] = at 0.000305 µM, OCI-P5x cells, with rucaparib 20 µM, 100% = cells with rucaparib alone
[19] = at 0.000305 µM, OCI-P5x cells, without rucaparib
[20] = at 0.00122 µM, OCI-C5x cells, with rucaparib 10 µM, 100% = cells with rucaparib alone
[21] = at 0.00122 µM, OCI-C5x cells, without rucaparib
[22] = at 0.00122 µM, OCI-P5x cells, with rucaparib 20 µM, 100% = cells with rucaparib alone
[23] = at 0.00122 µM, OCI-P5x cells, without rucaparib
[24] = at 0.00488 µM, OCI-C5x cells, with rucaparib 10 µM, 100% = cells with rucaparib alone
[25] = at 0.00488 µM, OCI-C5x cells, without rucaparib
[26] = at 0.00488 µM, OCI-P5x cells, with rucaparib 20 µM, 100% = cells with rucaparib alone
[27] = at 0.00488 µM, OCI-P5x cells, without rucaparib
[28] = at 0.0195 µM, OCI-C5x cells, with rucaparib 10 µM, 100% = cells with rucaparib alone
[29] = at 0.0195 µM, OCI-C5x cells, without rucaparib
[30] = at 0.0195 µM, OCI-P5x cells, with rucaparib 20 µM, 100% = cells with rucaparib alone
[31] = at 0.0195 µM, OCI-P5x cells, without rucaparib
[32] = at 0.0781 µM, OCI-C5x cells, with rucaparib 10 µM, 100% = cells with rucaparib alone
[33] = at 0.0781 µM, OCI-C5x cells, without rucaparib
[34] = at 0.0781 µM, OCI-P5x cells, with rucaparib 20 µM, 100% = cells with rucaparib alone
[35] = at 0.0781 µM, OCI-P5x cells, without rucaparib
[36] = at 0.313 µM, OCI-C5x cells, with rucaparib 10 µM, 100% = cells with rucaparib alone
[37] = at 0.313 µM, OCI-C5x cells, without rucaparib
[38] = at 0.313 µM, OCI-P5x cells, with rucaparib 20 µM, 100% = cells with rucaparib alone
[39] = at 0.313 µM, OCI-P5x cells, without rucaparib
[40] = at 1.25 µM, OCI-C5x cells, with rucaparib 10 µM, 100% = cells with rucaparib alone
[41] = at 1.25 µM, OCI-C5x cells, without rucaparib
[42] = at 1.25 µM, OCI-P5x cells, with rucaparib 20 µM, 100% = cells with rucaparib alone
[43] = at 1.25 µM, OCI-P5x cells, without rucaparib
[44] = at 5 µM, OCI-C5x cells, with rucaparib 10 µM, 100% = cells with rucaparib alone
[45] = at 5 µM, OCI-C5x cells, without rucaparib
[46] = at 5 µM, OCI-P5x cells, with rucaparib 20 µM, 100% = cells with rucaparib alone
[47] = at 5 µM, OCI-P5x cells, without rucaparib

Calcium-activated potassium channel subunit alpha-1 (Homo sapiens) + Leucine-rich repeat-containing protein 26 (Homo sapiens), sequence (Q2I0M4 whole entry, looked up, one chain of several): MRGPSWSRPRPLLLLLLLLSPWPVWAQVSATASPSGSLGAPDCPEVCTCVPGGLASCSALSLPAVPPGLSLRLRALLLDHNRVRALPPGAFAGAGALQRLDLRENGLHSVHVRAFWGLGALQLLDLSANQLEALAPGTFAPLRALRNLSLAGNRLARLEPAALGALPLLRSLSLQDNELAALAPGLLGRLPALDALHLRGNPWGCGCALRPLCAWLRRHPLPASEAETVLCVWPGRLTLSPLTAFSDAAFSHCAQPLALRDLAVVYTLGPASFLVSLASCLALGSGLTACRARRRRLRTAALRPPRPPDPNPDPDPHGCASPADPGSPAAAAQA

COCCCNC1=C(C#N)C(=O)NC(c2cccs2)S1 (stereo not given)
inactive: log fold change Tl+ flux [1] 0.041 | log fold change Tl+ flux [2] 0.00355 | log fold change Tl+ flux [3] 0.0315 | log fold change Tl+ flux [4] -0.00136 | log fold change Tl+ flux [5] 0.0147 | log fold change Tl+ flux [6] -0.0102 | log fold change Tl+ flux [7] 0.0346 | log fold change Tl+ flux [8] 0.0144 | log fold change Tl+ flux [9] -0.0186 | log fold change Tl+ flux [10] -0.0245

CN(C)C=NC(=O)c1sc(S(C)(=O)=O)c2c1CCC=C2
inactive: log fold change Tl+ flux [2] 0.036 | log fold change Tl+ flux [3] -0.00643 | log fold change Tl+ flux [4] 0.00437 | log fold change Tl+ flux [5] -0.0666 | log fold change Tl+ flux [6] 0.00156 | log fold change Tl+ flux [7] -0.0344 | log fold change Tl+ flux [8] 0.00771 | log fold change Tl+ flux [9] -0.00153 | log fold change Tl+ flux [10] 0.0518
active: log fold change Tl+ flux [1] 0.147

Cc1c(C(=O)CSc2n[nH]c(=O)n2C(C)c2ccccc2)sc2ccc(Cl)cc12 (stereo not given)
inactive: log fold change Tl+ flux [1] 0.0243 | log fold change Tl+ flux [2] 0.0267 | log fold change Tl+ flux [3] 0.0136 | log fold change Tl+ flux [4] -0.00607 | log fold change Tl+ flux [5] 0.0185 | log fold change Tl+ flux [6] 0.0226 | log fold change Tl+ flux [7] 0.0417 | log fold change Tl+ flux [8] 0.0219 | log fold change Tl+ flux [9] 0.0303 | log fold change Tl+ flux [10] -0.0119

O=[N+]([O-])c1cnc(Sc2nccc(-c3cccnc3)n2)s1
inactive: log fold change Tl+ flux [1] -0.00331 | log fold change Tl+ flux [2] 0.0246 | log fold change Tl+ flux [3] -0.0191 | log fold change Tl+ flux [4] 0.00729 | log fold change Tl+ flux [5] -0.074 | log fold change Tl+ flux [6] 0.0275 | log fold change Tl+ flux [7] 0.026 | log fold change Tl+ flux [8] -0.0186 | log fold change Tl+ flux [9] 0.0146 | log fold change Tl+ flux [10] -0.0189

O=C(c1ccc(OCCN2CCCCC2)cc1)c1c(-c2ccc(O)cc2)sc2cc(O)ccc12
active: viability [11, 22] 97.6% | viability [11, 26] 79.4% | viability [11, 27] 94.8% | viability [11, 30] 90% | viability [11, 31] 94.3% | viability [11, 42] 89.1% | viability [11, 46] 40% | viability [11, 47] 63.8%
inactive: viability [11, 16] 108% | viability [11, 17] 112% | viability [11, 18] 101% | viability [11, 19] 110% | viability [11, 20] 116% | viability [11, 21] 116% | viability [11, 23] 103% | viability [11, 24] 131% | viability [11, 25] 107% | viability [11, 28] 113% | viability [11, 29] 110% | viability [11, 32] 121% | viability [11, 33] 107% | viability [11, 34] 118% | viability [11, 35] 125% | viability [11, 36] 114% | viability [11, 37] 118% | viability [11, 38] 105% | viability [11, 39] 104% | viability [11, 40] 134% | viability [11, 41] 117% | viability [11, 43] 101% | viability [11, 44] 124% | viability [11, 45] 109%

O=C1CN2Cc3c(ccc(Cl)c3Cl)N=C2N1
inactive: viability [11, 16] 111% | viability [11, 17] 124% | viability [11, 20] 113% | viability [11, 21] 126% | viability [11, 22] 100% | viability [11, 23] 107% | viability [11, 24] 115% | viability [11, 25] 121% | viability [11, 26] 106% | viability [11, 27] 105% | viability [11, 28] 111% | viability [11, 29] 115% | viability [11, 31] 103% | viability [11, 32] 109% | viability [11, 33] 107% | viability [11, 35] 101% | viability [11, 36] 125% | viability [11, 37] 118% | viability [11, 40] 123% | viability [11, 41] 107% | viability [11, 44] 122% | viability [11, 45] 116%
active: viability [11, 18] 98.8% | viability [11, 19] 72% | viability [11, 30] 99.6% | viability [11, 34] 94% | viability [11, 38] 90.5% | viability [11, 39] 92.4% | viability [11, 42] 88.3% | viability [11, 43] 92.2% | viability [11, 46] 83.7% | viability [11, 47] 85.5%

O=c1[nH]c(=O)n(C2CCCO2)cc1F (stereo not given)
3.65% and -15.9%: inhibition ([14]; BGB IC40 combo, at 0.05 µM)
inactive: inhibition ([12]; at 0.5 µM, stronger effect = higher value) -23.3% and -7.12% | inhibition ([13]; at 0.5 µM) 9.66% and -23% | inhibition ([14]; at 0.5 µM) -2.47% and -35.6% | inhibition ([15]; at 0.5 µM) 2.38% and -13.2%
-5.89% and -34.8%: inhibition ([15]; measured here: with cisplatin IC20, at 0.5 µM)
23.6% and -35.7%: inhibition ([13]; measured here: with BGB IC20 combination, at 0.5 µM)
-1.4% and -18.1%: inhibition ([12]; measured here: combination with cisplatin, at 5 µM, stronger effect = higher value)
-9.38% and -50%: inhibition ([14]; cisplatin combo, at 0.5 µM)
12.1% and -46.5%: inhibition ([13]; BGB combo, at 5 µM)
2.69% and -26.3%: inhibition ([15]; measured here: with cisplatin IC20, at 5 µM)
-7.69% and 6.31%: inhibition ([15]; measured here: with BGB IC20, at 0.5 µM)
-7.16% and -34.9%: inhibition ([13]; single agent, at 5 µM)
-0.171% and -21.9%: inhibition ([14]; cisplatin combo, at 0.05 µM)
22.1% and -46.3%: inhibition ([12]; measured here: combination with BGB IC40, at 0.005 µM)
-1.29% and -14.6%: inhibition ([15]; measured here: with BGB IC20, at 5 µM)
2.46% and -11.5%: inhibition ([13]; measured here: with cisplatin IC20 combination, at 0.5 µM)
1.7% and -19.8%: inhibition ([12]; measured here: combination with BGB IC20, at 0.005 µM)
10.3% and -19.4%: inhibition ([13]; cisplatin combo, at 5 µM)
15.1% and -15%: inhibition ([15]; single agent, at 5 µM)
39.2% and -46.2%: inhibition ([12]; measured here: combination with BGB IC40, at 0.05 µM)
-44.2% and 1.28%: inhibition ([12]; measured here: combination with cisplatin, at 0.5 µM, stronger effect = higher value)
1.9% and -33.4%: inhibition ([14]; measured here: 5 uM single agent, at 5 µM)
-7.2% and -19%: inhibition ([14]; BGB IC20 combo, at 0.005 µM)
-14.4% and -20.1%: inhibition ([14]; BGB IC40 combo, at 0.005 µM)
-27.4% and -5.1%: inhibition ([14]; cisplatin combo, at 5 µM)
